For 7 molecules, inhibition of ligand binding results are on record in PubChem BioAssay AID1211 (NMMLSC, 2008).

The source made the active and inactive calls. The rule behind the calls is not given here.

The experiment deals with Estrogen receptor (Homo sapiens) (UniProt P03372). The experiment is described as follows: displacement of fluorescent estrogen from ERalpha – cell-based, Cos7 ERalpha-GFP, flow cytometry, primary screen (AID 1211).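 Note: 0% = DMSO vehicle wells and 100% = no E2-Alexa633 signal left.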 Conditions: fluorescent ligand competition, at 10 µM, stronger effect = higher value.
Sequence of Estrogen receptor (Homo sapiens) (P03372 whole entry, looked up): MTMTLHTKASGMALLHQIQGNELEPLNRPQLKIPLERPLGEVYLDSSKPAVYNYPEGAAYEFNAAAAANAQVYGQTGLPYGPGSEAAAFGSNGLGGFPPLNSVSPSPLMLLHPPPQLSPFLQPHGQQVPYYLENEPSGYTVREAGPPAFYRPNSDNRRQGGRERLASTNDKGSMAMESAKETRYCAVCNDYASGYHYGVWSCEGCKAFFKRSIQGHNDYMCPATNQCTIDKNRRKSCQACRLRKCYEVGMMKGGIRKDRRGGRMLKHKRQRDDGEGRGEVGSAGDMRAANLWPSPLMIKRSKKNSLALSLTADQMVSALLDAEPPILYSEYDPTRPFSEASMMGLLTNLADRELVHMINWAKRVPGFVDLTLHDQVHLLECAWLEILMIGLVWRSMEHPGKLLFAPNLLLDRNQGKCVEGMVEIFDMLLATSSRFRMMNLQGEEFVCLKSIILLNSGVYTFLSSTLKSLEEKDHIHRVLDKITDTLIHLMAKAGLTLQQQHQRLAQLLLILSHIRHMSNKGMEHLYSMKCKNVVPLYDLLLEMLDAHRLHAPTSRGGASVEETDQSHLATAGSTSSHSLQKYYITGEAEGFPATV
Consider `CCCCc1cc(=O)oc2c(C)c(O)ccc12`, for which the inhibition of ligand binding is 0% (inactive).

As for `COc1ccccc1C1Nc2c(C(=O)O)cccc2C2C3CCC(C3)C12` (configuration not stated), the inhibition of ligand binding was 19% (inactive).

For the molecule `C=C1C2C[C@H](O)C(C)(C)[C@@]2(O)[C@H](O)C[C@]23C[C@@](C)(O)[C@H](CC[C@H]12)[C@H]3O` (some centres not stated), the inhibition of ligand binding is 30% (inactive).

With `COc1ccc(-n2cc3c(c(C#N)c2=N)CC(C)(C)CC3=O)cc1`, the inhibition of ligand binding was 29% (inactive).

Take `Cc1cc(C)c2c(c1)[C@@H]1C=CC[C@@H]1[C@H](c1ccc(S(=O)(=O)N3CCOCC3)cc1)N2`: the inhibition of ligand binding was 66% (active).

As for `CC12CCCCC1(O)[N+](=O)C1=C(CCCC1)N2[O-]` (configuration not stated), the inhibition of ligand binding was 3% (inactive).

For `Cc1sc2ncnc(NCc3ccco3)c2c1C`, the inhibition of ligand binding was 0% (inactive).
